SMILES strings stand for the structures. “And” between values parts separate entries of the source, which are not always exact repeats. Equal entries are not always repeated. Compounds without any hit were thinned out: in the full panel of roughly 83,000, 20% have a hit.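 Results are percent growth after 48 hours of single-concentration exposure. 100 means growth as in untreated cells, lower positive values show inhibition; negative values down to -100 show cell death.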 Values without a mark were called inactive. The source made the active and inactive calls. Rule for the calls: active = growth percent below 10; inactive = the rest.

For this assay, the system named is MDA-MB-468 breast. Briefly: NCI-60 one-dose screen, 48 h (100 = growth as untreated, 0 = no growth, -100 = all killed). Conditions: 10 µM unless noted.
With `CN1CCN(C(=O)/C=C/c2ccc([N+](=O)[O-])o2)CC1`, the growth is 77.4%.

For the compound `CC(=O)Nc1ccc(-c2cc3c(NCc4ccc(F)cc4)ncnc3s2)cc1`, the growth was 69.7%.

Regarding `CCCCN(CCCC)CCCn1c(=O)c2sc3ncccc3c2n2nnc(-c3ccccc3)c12`, the growth is 109%.

With `CNc1ccc2nc3ccc(=[N+](C)C)cc-3sc2c1`, the growth was -48.1% (active) and -39.5% (active).

For `NC(N)=Nc1ccc(Oc2cccc(NC(N)=Nc3ccc(Br)cc3)c2)cn1`, the growth was 8.74% (active).

Turning to `CCCCCCCCN1C(=O)/C(=c2\sc3n(c2=O)C2C(NN=3)N(CC)C(=O)N2CC)c2ccccc21` (stereo unspecified), the growth is 68.3%.

Take `O=C(NCc1ccco1)Nc1cccc2c(NC(=O)NCc3ccco3)cccc12`: the growth is 85.7% [100 µM].

`Cc1nccc2c3ccc(OCc4cn(-c5ccc(Br)cc5)nn4)cc3n(CCCc3ccccc3)c12`: the growth was 108%.

Consider `CCOCCNC1=C(Cl)C(=O)c2ccccc2C1=O`, for which the growth was 94.7%.

On to `O=C(Nc1ccc(Cl)cc1)Nc1ccc(Oc2nncc3ccccc23)cc1`, for which the growth is -76.2% (active).

Take `CCOC(=O)c1cc(C(=O)c2ccc(Br)cc2)n2ccc(/C=C/c3cc[n+](CC(=O)c4ccc(OC)cc4)cc3)cc12`: the growth was 66.4%.

Consider `O=C(/C=C/c1ccc(Cl)cc1)c1ccc(-n2cc(CN3CCN(c4cc5c(cc4F)c(=O)c(C(=O)O)cn5C4CC4)CC3)nn2)cc1`, for which the growth is 74.4%.

In the case of `N#CSCc1ccc(CSC#N)c(Cl)c1`, the growth is 44.1%.

In the case of `S=c1nn[nH]n1C1CCCCC1`, the growth is 125%.

As for `CCCCCCCC[C@@H]1N[C@@H](C(=O)OC)Cc2c1[nH]c1ccccc21`, the growth is 94.3%.

Consider `COc1ccccc1N1CCN(C(=O)c2ccc3nc(NC(=O)c4ccc(NCCc5ccccc5)c([N+](=O)[O-])c4)sc3c2)CC1`, for which the growth was 99.1%.

As for `OC(c1cc(-c2ccc(C(F)(F)F)cc2)nc(C(F)(F)F)c1)C1CCCCN1` (stereo unspecified), the growth was -88.4% (active) and -89.6% (active) and -76.3% (active).

Consider `CC(=O)N[C@H](C(=O)N[C@@H](CCCNC(=N)N)C(=O)N[C@@H](CCCCN)C(=O)N[C@@H](CCCNC(=N)N)C(=O)N[C@]1(C)CCCCCC/C=C\CCC[C@@](C)(C(=O)N[C@@H](CCCNC(=N)N)C(=O)N[C@@H](CCC(=O)O)C(=O)N[C@@H](CC(C)C)C(=O)N[C@H](C(=O)N[C@@H](CCC(=O)O)C(N)=O)C(C)C)NC(=O)[C@H](CCC(N)=O)NC(=O)[C@H](CC(C)C)NC(=O)[C@H](CC(C)C)NC(=O)[C@H](CCCNC(=N)N)NC(=O)[C@H](CCCNC(=N)N)NC(=O)[C@H](CC(C)C)NC1=O)C(C)C`, for which the growth was 20.5%.

In the case of `Cc1cc(N2CCCCCC2)nc(NC2CCCC(Nc3ccnc4cc(Cl)ccc34)C2)n1` (stereo unspecified), the growth was -63.9% (active).

Consider `CCOC(=O)c1ccc(N/C=C/C(=O)c2ccccc2)cc1`, for which the growth was 98.9%.

For the compound `CC[C@]12C=CCN3CC[C@@]4(c5ccc(OC)cc5N(C)[C@H]4[C@@](O)(C(=O)OC)[C@@H]1OC(=O)CCC(=O)N[C@@H](Cc1c[nH]c4ccccc14)C(=O)OC)[C@@H]32`, the growth was -20.8% (active).

In the case of `C=C(C)[C@@H]1CC[C@]2(CN)CC[C@]3(C)[C@H](CC[C@@H]4[C@@]5(C)CCCNC(C)(C)[C@@H]5CC[C@]43C)[C@@H]12`, the growth is -65.5% (active).

As to `Cc1cccc(-n2c(C)nc3ccc(N4CCCNC4=O)cc3c2=O)c1`, the growth is 99.4%.

For `O=[N+]([O-])c1cc2c(cc1Br)C1C(C3C2C(Cl)(Cl)C(Cl)=C(Cl)C3(Cl)Cl)C(Cl)(Cl)C(Cl)=C(Cl)C1(Cl)Cl` (stereo unspecified), the growth is 95.7%.

Turning to `Cc1[nH]c(C(=O)Nc2ccccc2OCc2cccc(C(=O)NC3CCCNC3)c2)c(Cl)c1Cl` (stereo unspecified), the growth was -80.6% (active).

On to `Oc1ccc2c(=S)cc(-c3ccc(Br)cc3)oc2c1O`, for which the growth is -2.5% (active).

Take `C/C(=C(/c1ccc(O)cc1)c1ccc(OCCN2CCCCCC2)cc1)c1ccccc1`: the growth was 31.8%.

For the compound `COc1cc(N2CCC(N(C)C)CC2)ccc1Nc1ncc(Cl)c(Nc2ccccc2P(C)(C)=O)n1`, the growth is -38.3% (active).

For the compound `O=C1Nc2ccccc2/C1=C/c1ccc(CO)n1-c1ccc(Cl)cc1`, the growth was 27.8%.

Turning to `O=C1NC(=O)c2cc([N+](=O)[O-])cc3cccc1c23`, the growth is 91%.

With `Cc1ccc(Nc2nc(-c3cc(O)c(C)c(C)c3O)cs2)cc1`, the growth was 44.5%.

The record behind these values is PubChem BioAssay (NCI).
